Here are results for 28 molecules from ChEMBL document CHEMBL1157539, “Thousands of chemical starting points for antimalarial lead identification” (Nature, 2010).

Common to all, as to type: functional
The test system of assay [1] is Plasmodium falciparum. The experiment in a line: GSK_TCMDC: Inhibition of Plasmodium falciparum 3D7 in whole red blood cells, using parasite LDH activity as an index of growth. Test compounds present at 2uM.
Assay [2] concerns Plasmodium falciparum. The experiment in a line: GSK_TCMDC: Inhibition of Plasmodium falciparum Dd2 in whole red blood cells, using parasite LDH activity as an index of growth. Test compounds present at 2uM.
A further assay concerns HepG2. The experiment in a line: GSK_TCMDC: Percent inhibition of human HepG2 cell line. Test compounds present at 10uM.

The term Inhibition denotes how much of the control response was suppressed. With `COc1ccc(Br)cc1/C=C/C(=O)Nc1cccc(C2CCN(C)CC2)c1.O=CO`, the Inhibition is listed as 95% in the assay with Plasmodium falciparum [1], 37% in the assay on Plasmodium falciparum [2] and 44% in the assay with HepG2.
Taken in the same sequence, the figures for `N#Cc1cccc(NC(=O)Nc2cccc(-c3cccc(-c4nc5ccccc5[nH]4)c3)c2)c1` were 100%, 96% and 46%.
The matching figures for `N#Cc1ccc2c(c1)CCN(CCCn1c(-c3ccc4ccccc4c3)nc3ccncc31)CC2`: 100%, 97% and 38%.
For `NC(=O)c1cc2nc(Nc3ccc(F)cc3)nc(NC3CCC3)c2[nH]1.O=CO`, the Inhibition with Plasmodium falciparum [1] is given as 100%; in the assay with Plasmodium falciparum [2], 100%; with HepG2, 0%.
In the case of `CCCc1cc(OC)c(CC2c3cc(O)c(C)cc3CCN2C)cc1OC.Cl` (centres undefined), the Inhibition stood at 99% with Plasmodium falciparum [1], 89% in the assay on Plasmodium falciparum [2] and 32% with HepG2.
The matching figures for `N#Cc1ccc(CN2CCC(Oc3ccc(NC(=O)c4cccs4)cc3)C2)cc1.O=C(O)C(F)(F)F` (centres undefined): 82%, 65% and 5%.
With `Cc1ccc(O)cc1Nc1ccnc2ccc(C(C)(C)C)cc12`, the Inhibition with Plasmodium falciparum [1] turned out to be 100%; in the assay with Plasmodium falciparum [2], 100%; in the assay on HepG2, 6%.
In the case of `O=C(Cc1cccc(Cl)c1)Nc1cccc(-c2c[nH]c3nc(Nc4cccc(O)c4)ncc23)c1.O=C(O)C(F)(F)F`, the Inhibition in the assay on Plasmodium falciparum [1] was 100%; with Plasmodium falciparum [2], 74%; in the assay on HepG2, 23%.
Consider `Fc1cccc(Cn2ncc3cc(Nc4ncnc5sc(C#Cc6ncc[nH]6)cc45)ccc32)c1`, for which the Inhibition with Plasmodium falciparum [1] was determined as 100%; in the assay on Plasmodium falciparum [2], 30%; in the assay with HepG2, 31%.
On to `COc1ccc2nccc([C@@H](O)CN3CCC(NCc4cc5c(Cl)cc(Cl)cc5[nH]4)CC3)c2c1.O=C(O)C(=O)O`, for which the Inhibition in the assay with Plasmodium falciparum [1] is given as 100%; in the assay on Plasmodium falciparum [2], 86%; in the assay on HepG2, 93%.
On to `Cc1cccc(NC(=O)Nc2cccc(-c3ccc(-c4nc5cc(C(F)(F)F)ccc5[nH]4)cc3)c2)c1`, for which the Inhibition is 100% with Plasmodium falciparum [1], 94% with Plasmodium falciparum [2] and 44% with HepG2.
The matching figures for `CC(C)NCC(O)COc1ccc(Cc2ccc(OCC(O)CNC(C)C)cc2)cc1.Cl` (centres undefined): 100%, 18% and 0%.
For `COc1ccc(CN2CCCC(C(=O)c3ccc(C(F)(F)F)cc3)C2)c(O)c1` (centres undefined), the results for the Inhibition in the assay with Plasmodium falciparum [1], in the assay on Plasmodium falciparum [2] and in the assay on HepG2 were 98%, 88% and 0%, respectively.
Taken in the same sequence, the figures for `CN(C)CCN1CCN(CCCN2c3ccccc3Sc3ccc(C(F)(F)F)cc32)CC1.Cl` were 99%, 61% and 98%.
As to `COc1ccccc1/C=C/C(=O)N(C)C1CCN(CCCCCNC(=O)/C=C/c2ccc(Cl)c(Cl)c2)C1` (centres undefined), the Inhibition with Plasmodium falciparum [1] is 94%; in the assay with Plasmodium falciparum [2] it was 14%; in the assay on HepG2, 10%.
Take `Br.CC1(C)NC(N)=NC(=N)N1OCCCOc1ccc(N)cc1`: the Inhibition in the assay with Plasmodium falciparum [1] stood at 96%; with Plasmodium falciparum [2], 95%; with HepG2, 66%.
Taken in the same sequence, the figures for `CCOc1c(OC)ccc2c1CCN(CCN1CCC(NC(=O)c3ccc(-c4cccc(C(F)(F)F)c4C(F)(F)F)cc3)CC1)C2` were 100%, 57% and 30%.
As to `COc1ccc(-c2csc3ncnc(Cl)c23)cc1`, the Inhibition with Plasmodium falciparum [1] is listed as 96%; in the assay with Plasmodium falciparum [2], 97%; in the assay with HepG2 it was 0%.
Taken in the same sequence, the figures for `O=C(Nc1cccc(-c2ccc(-c3nc4cc(C(F)(F)F)ccc4[nH]3)s2)c1)c1c[nH]cn1` were 89%, 36% and 55%.
As for `O=C(Nc1ccc(Oc2ccccc2)cc1)N(Cc1ccc(-c2cccc(CN3CCNCC3)c2)cc1)C1CCN(Cc2ccccc2)CC1.O=C(O)C(F)(F)F`, the Inhibition in the assay on Plasmodium falciparum [1] was 93%; in the assay on Plasmodium falciparum [2], 53%; with HepG2 it was 10%.
As for `O=C(COc1cnc2ccccc2n1)Nc1ccccc1Sc1ccc(Cl)cc1`, the Inhibition in the assay on Plasmodium falciparum [1] is listed as 100%; in the assay with Plasmodium falciparum [2], 100%; in the assay on HepG2, 6%.
As for `COc1ccc(Nc2nccc(-c3ccc(NC(=O)c4cc5cc(F)ccc5[nH]4)cc3)n2)cc1`, the Inhibition is 91% in the assay on Plasmodium falciparum [1], 26% with Plasmodium falciparum [2] and 21% in the assay with HepG2.
With `CCNc1cc(C(=O)N[C@@H](Cc2ccccc2)[C@H](O)CNC(C)(C)CC(C)(C)C)c(F)c(N2CCCCS2(=O)=O)c1`, the results for the Inhibition in the assay on Plasmodium falciparum [1], in the assay with Plasmodium falciparum [2] and in the assay with HepG2 were 94%, 63% and 8%, respectively.
The matching figures for `CN1CCC(c2cc3c(cc2Br)CCN3C(=O)Nc2ccc(-c3ccncc3)c(Cl)c2)CC1`: 91%, 0% and 26%.
The matching figures for `CC(CNc1nc(NCC(c2ccccc2)c2ccccc2)c2nc[nH]c2n1)c1ccccc1` (centres undefined): 93%, 24% and 5%.
Taken in the same sequence, the figures for `COc1cc(NC(=O)c2ccc(-c3ccccc3)cc2)ccc1OCCCN1CCC(c2ccccc2)CC1.Cl` were 100%, 30% and 46%.
On to `Cc1cc(N(C)C2CCN(CC3CCCCC3)C2)nc(Nc2ccc(Br)cc2)n1` (centres undefined), for which the Inhibition in the assay with Plasmodium falciparum [1] turned out to be 98%; in the assay with Plasmodium falciparum [2], 38%; in the assay on HepG2, 14%.
Taken in the same sequence, the figures for `O=C(NCCNc1ccnc(Nc2ccc(F)cc2)n1)Nc1ccc2c(c1)OCO2` were 97%, 3% and 15%.
